compound: C#CCNC(=O)CCSSCCC(=O)NCCc1ccc(C=O)c(C=O)c1; experiment: lysine labeling ratio R10:1 (500 µM / 50 µM probe), SILAC-ABPP in living cells; higher = lower intrinsic lysine reactivity toward the probe, active = 2 or less; settings: HeLa; probe concentrations 500 vs 50 µM
How it was run: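 With forward and reverse label swaps, light and heavy SILAC HeLa cells, alive and in PBS at room temperature, were exposed to either 500 µM or 50 µM of an alkyne-tagged lysine probe bearing a disulfide link. After mixing, lysates were clicked to biotin-azide, cut with trypsin, pulled down on neutravidin, freed with DTT, alkylated and analysed on a TIMS-TOF Pro by LC-MS/MS. The per-lysine value R is the median over forward and reverse replicates of the filtered median high-probe/low-probe MS1 peptide ratio. It is capped at 20.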

Sequence of UniProt P23229 (P23229 whole entry): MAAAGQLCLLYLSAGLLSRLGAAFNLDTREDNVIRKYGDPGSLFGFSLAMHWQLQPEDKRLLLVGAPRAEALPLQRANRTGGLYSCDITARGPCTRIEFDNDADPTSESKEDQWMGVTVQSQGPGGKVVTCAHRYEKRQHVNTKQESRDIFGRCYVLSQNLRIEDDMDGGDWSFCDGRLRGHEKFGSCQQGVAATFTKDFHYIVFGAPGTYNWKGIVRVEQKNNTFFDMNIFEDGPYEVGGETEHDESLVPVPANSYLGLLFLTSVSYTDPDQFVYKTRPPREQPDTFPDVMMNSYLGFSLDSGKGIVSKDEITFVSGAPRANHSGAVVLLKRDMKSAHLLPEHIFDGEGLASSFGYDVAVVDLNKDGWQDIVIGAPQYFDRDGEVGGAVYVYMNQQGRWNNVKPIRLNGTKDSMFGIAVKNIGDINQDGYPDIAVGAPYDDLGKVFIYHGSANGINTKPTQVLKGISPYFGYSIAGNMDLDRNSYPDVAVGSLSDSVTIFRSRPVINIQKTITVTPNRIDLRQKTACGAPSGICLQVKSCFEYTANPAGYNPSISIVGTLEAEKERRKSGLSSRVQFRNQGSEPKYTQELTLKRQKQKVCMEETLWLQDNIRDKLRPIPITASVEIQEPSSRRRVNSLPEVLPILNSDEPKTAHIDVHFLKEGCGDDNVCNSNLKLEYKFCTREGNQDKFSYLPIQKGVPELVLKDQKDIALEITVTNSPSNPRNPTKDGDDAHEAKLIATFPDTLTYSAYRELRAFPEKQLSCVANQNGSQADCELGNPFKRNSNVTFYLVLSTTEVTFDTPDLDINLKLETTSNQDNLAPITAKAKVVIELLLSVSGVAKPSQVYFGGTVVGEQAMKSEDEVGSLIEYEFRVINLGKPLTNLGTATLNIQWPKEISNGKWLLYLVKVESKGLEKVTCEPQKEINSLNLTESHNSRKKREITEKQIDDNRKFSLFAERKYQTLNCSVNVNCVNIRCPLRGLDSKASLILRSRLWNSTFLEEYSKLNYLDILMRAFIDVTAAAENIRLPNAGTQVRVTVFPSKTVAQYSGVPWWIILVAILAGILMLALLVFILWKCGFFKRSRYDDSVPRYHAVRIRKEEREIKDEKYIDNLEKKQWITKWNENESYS
Sequence of UniProt P13010 (P13010 whole entry): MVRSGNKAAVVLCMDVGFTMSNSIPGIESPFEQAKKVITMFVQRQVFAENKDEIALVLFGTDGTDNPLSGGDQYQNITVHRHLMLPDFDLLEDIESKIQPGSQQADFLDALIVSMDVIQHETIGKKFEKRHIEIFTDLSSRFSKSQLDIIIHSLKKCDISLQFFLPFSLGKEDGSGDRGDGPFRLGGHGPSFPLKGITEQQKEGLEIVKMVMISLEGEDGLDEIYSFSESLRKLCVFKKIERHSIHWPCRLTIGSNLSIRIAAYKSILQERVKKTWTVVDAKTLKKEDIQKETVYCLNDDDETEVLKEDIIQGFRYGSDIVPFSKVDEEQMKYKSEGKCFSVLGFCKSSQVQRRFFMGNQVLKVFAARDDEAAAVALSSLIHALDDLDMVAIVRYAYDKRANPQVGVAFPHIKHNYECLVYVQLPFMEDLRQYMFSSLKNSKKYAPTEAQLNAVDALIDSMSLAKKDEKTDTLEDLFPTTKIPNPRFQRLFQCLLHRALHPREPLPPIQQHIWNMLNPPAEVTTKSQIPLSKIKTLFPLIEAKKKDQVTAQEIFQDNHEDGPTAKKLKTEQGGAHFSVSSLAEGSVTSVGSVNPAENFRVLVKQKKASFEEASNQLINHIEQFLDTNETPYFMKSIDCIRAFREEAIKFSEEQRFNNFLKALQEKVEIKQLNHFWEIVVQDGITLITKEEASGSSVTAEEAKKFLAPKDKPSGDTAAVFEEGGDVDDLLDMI
Sequence of UniProt Q02818 (Q02818 whole entry): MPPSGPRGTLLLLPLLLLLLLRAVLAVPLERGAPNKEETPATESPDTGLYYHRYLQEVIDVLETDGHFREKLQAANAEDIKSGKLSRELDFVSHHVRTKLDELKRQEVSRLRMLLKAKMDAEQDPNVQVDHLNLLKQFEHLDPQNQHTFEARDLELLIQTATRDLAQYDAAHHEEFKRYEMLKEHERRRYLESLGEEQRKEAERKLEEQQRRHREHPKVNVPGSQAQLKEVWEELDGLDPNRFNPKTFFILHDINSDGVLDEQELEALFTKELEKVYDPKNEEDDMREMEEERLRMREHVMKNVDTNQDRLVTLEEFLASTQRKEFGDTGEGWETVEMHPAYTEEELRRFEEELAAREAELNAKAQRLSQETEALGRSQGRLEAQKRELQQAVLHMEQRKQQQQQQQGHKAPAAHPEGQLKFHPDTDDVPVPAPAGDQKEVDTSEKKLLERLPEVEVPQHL
Sequence of UniProt P05186 (P05186 whole entry): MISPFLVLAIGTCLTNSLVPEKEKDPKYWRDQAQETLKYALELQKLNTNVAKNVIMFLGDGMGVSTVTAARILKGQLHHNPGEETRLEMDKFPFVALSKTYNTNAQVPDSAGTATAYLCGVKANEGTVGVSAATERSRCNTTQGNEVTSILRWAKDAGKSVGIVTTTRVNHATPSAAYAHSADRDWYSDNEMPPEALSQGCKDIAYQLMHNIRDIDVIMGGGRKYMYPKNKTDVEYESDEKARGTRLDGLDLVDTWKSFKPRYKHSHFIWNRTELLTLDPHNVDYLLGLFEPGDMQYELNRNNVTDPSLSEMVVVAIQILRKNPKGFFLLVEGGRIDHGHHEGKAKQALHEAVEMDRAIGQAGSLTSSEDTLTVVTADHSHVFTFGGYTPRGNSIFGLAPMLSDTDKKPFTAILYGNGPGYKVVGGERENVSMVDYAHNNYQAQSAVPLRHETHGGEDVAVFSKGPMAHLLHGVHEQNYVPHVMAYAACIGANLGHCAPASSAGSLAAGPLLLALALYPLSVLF
Sequence of UniProt P35579 (P35579 whole entry): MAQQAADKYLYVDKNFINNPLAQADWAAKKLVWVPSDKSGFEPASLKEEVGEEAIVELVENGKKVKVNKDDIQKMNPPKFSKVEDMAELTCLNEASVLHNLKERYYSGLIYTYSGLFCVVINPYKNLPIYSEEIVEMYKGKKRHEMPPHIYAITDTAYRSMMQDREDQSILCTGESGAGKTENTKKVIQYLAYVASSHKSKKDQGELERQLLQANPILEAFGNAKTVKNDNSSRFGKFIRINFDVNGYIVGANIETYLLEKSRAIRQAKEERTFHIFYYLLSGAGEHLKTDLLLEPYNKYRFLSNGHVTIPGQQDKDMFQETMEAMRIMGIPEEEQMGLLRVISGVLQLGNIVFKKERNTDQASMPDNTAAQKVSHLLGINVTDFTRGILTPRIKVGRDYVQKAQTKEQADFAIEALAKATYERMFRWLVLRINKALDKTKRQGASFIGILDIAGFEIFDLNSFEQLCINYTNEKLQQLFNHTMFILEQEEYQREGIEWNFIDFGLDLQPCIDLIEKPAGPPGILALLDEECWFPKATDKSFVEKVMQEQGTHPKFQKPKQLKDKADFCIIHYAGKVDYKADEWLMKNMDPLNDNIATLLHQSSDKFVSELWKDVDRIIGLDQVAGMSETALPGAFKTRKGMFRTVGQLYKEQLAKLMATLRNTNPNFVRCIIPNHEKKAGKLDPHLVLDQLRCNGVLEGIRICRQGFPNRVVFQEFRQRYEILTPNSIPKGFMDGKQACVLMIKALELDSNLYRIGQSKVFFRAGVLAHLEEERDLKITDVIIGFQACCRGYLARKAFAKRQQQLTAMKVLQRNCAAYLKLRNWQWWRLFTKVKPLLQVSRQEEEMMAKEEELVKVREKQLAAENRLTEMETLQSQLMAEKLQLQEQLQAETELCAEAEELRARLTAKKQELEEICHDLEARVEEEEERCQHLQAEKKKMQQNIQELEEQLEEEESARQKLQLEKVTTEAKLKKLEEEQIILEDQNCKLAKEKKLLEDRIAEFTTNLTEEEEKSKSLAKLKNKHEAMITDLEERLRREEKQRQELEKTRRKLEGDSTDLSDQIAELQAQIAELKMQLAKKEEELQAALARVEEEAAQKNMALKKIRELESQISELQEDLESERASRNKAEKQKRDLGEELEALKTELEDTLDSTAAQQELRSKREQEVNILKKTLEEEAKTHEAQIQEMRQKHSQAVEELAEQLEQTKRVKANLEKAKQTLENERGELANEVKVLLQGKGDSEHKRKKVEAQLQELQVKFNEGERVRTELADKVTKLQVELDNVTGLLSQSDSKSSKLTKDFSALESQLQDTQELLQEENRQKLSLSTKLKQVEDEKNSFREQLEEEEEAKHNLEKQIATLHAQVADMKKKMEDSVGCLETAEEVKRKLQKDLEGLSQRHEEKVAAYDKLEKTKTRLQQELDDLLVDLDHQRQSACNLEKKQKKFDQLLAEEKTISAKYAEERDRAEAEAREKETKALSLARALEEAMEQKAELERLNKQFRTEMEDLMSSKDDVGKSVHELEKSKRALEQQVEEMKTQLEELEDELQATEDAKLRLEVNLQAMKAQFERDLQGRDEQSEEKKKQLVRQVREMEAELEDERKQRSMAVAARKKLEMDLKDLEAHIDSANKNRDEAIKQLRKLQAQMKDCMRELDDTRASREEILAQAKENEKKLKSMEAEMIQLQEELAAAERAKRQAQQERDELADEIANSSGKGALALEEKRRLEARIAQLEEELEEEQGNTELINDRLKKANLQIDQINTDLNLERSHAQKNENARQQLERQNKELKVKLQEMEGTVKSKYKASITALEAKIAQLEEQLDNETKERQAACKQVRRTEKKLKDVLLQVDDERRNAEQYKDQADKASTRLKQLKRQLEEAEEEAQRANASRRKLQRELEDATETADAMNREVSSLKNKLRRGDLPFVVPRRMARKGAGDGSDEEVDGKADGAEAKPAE

Lysine labeling ratio R10:1, active:
UniProt P05186 (lysine site: K346) 0.557, MYH9 (lysine site: K1392) (UniProt P35579) 1.15, PA2G4 (lysine site: K238) (UniProt Q9UQ80) 1.53

Lysine labeling ratio R10:1, inactive:
ITGA6 (lysine site: K953) (UniProt P23229) 3.1, XRCC5 (lysine site: K36) (UniProt P13010) 2.42, PTBP1 (lysine site: K137) (UniProt P26599) 3.2, TLN1 (lysine site: K2361) (UniProt Q9Y490) 5.09, NUCB1 (lysine site: K183) (UniProt Q02818) 3.16, FAT4 (lysine site: K4224) (UniProt Q6V0I7) 5.49, UniProt P06576 (lysine site: K133) 3.53, UniProt P60228 (lysine site: K409) 2.54, FSCN1 (lysine site: K399) (UniProt Q16658) 3.81, ACTN4 (lysine site: K437) (UniProt O43707) 2.2, UniProt P62888 (lysine site: K9) 2.95, UniProt P62829 (lysine site: K74) 3.78, ITGA6 (lysine site: K404) (UniProt P23229) 6.64, CLTC (lysine site: K637) (UniProt Q00610) 2.63

Source: the supplement of paper PMC11001985
